According to PubChem BioAssay AID686978 (National Center for Advancing Translational Sciences (NCATS), 2013):
About 64,000 (15%) of roughly 420,000 compounds were called active. Not shown: some 27% with an inconclusive outcome. Only a sample is shown. Values without a mark were called inactive. Calls follow the shape of the dose curve; as a rule, active = well fitted inhibition curve with a large enough effect; inconclusive = small, poorly fitted or top-dose-only effect; inactive = flat fitted curve, though single readings scatter.

Assay: qHTS for Inhibitors of human tyrosyl-DNA phosphodiesterase 1 (TDP1): qHTS in cells in absence of CPT; also: nearly all actives have a fitted effect of over 55% in size
Conditions: DT40 Tdp1-/- hTDP1 cells, no CPT, ATP luminescence, 48 h; activity change, negative = growth inhibition: at 46.2 µM (top of the series)
In short: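 Cells were dispensed at 400 per well, compounds added by pin tool, plates incubated ≥48 hr at 37 °C, then CellTiter-Glo added for 30 min at room temperature before luminescence reading. Line: DT40 Tdp1-/- complemented with hTDP1; camptothecin omitted.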
% is scaled to controls: 0 for no effect and ±100 for the full control effect; potency is read from the fitted curve at half-maximal effect.

SMILES | activity change, negative = growth inhibition | Potency
CC(C)C[C@H](NC(=O)Nc1cccc(C(F)(F)F)c1)C(=O)O | 5.13% | –
COc1cc(/C=C/c2ccc(/C=C/c3cc(OC)c(OC)c(OC)c3)cc2)cc(OC)c1OC | -25.1% | –
CCCC(=O)N1c2ccc(-c3csc(N)n3)cc2CC1C (stereo unspecified) | -25.1% | –
O=C(Nc1ccccc1Cl)N1CCN(c2ccc3nncn3n2)CC1 | -5.61% | –
CCc1ccc(CNC(=O)C2CCCN(c3nc4ccccc4o3)C2)cc1 (stereo unspecified) | -10.1% | –
CC(C)CC1(C)NC(=O)N(CC(=O)Nc2ccc3c(c2)OCCO3)C1=O (stereo unspecified) | -5.4% | –
COc1cccc(C(O)Cc2nc3ccccc3n2C)c1OC (stereo unspecified) | -14.5% | –
Cc1noc(C)c1C(=O)N1CCOCC1 | -9.18% | –
CCC(C)(C)NC(=O)C(c1ccc(O)cc1)N(Cc1ccco1)C(=O)CCC(=O)Nc1ccccn1 (stereo unspecified) | -15.2% | –
CCC(C)NC(=O)C1c2ccccc2C(=O)N1Cc1ccccc1 (stereo unspecified) | 14.2% | –
CCOc1ccc(NS(=O)(=O)c2ccc(Cl)c(C(=O)N(C)Cc3cccnc3)c2)cc1 | -32.2% | –
Cc1onc(-c2c(Cl)cccc2Cl)c1C(=O)c1c[nH]c(C(=O)NC2CC2)c1 | -17.8% | –
N=c1c2c3c(sc2ncn1N)CCCC3 | -20.3% | –
Cn1sc(=O)c2cc(S(=O)(=O)NC3CC3)ccc21 | – | 10.3 µM (active)
CCCc1ccc(OCCNC(=O)c2ccco2)cc1 | -25.9% | –
Cc1ccc2cccc(S(=O)(=O)N3CCN(c4ccccc4F)CC3)c2n1 | -22.5% | –
COC(=O)CC1C(C)(C)C(OC(C)=O)C2CC3=C4CC(=O)OC(c5ccoc5)[C@]4(C)CCC3[C@@]1(C)C2=O (stereo partly specified) | -19.3% | –
CC(C)C[C@H](NC(=O)N1CCn2c1nc1ccccc12)C(=O)NC1CC1 | 17.7% | –
CCN(C(=O)CSc1cccc[n+]1[O-])c1ccccc1 | – | 1.84 µM (active)
CCCC12CN3CC(CCC)(CN(C1)C3c1c[nH]c3ccc(OC)cc13)C2=O (stereo unspecified) | – | 10.3 µM (active)
O=C(CC(=O)c1cccnc1)c1ccccc1 | – | 20.6 µM (active)
CC(CNS(=O)(=O)c1ccc(Br)cc1)CN(C)C (stereo unspecified) | -28.4% | –
Cc1ccc(C(=O)N2CCC(n3nccc3NC(=O)Nc3cccc(F)c3)CC2)cn1 | 10.4% | –
COCCN(C(=O)C(C)C)c1nnc(-c2ccc(C(C)(C)C)cc2)s1 | – | 20.6 µM (active)
O=C(NCCC1CCCCN1S(=O)(=O)c1ccccc1)C(=O)NCC1CCCO1 (stereo unspecified) | 4.61% | –
C/C(N)=C(/C#N)C(=O)COC(=O)C1=NN(c2ccccc2)C(=O)CC1 | 4.78% | –

SMILES | activity change, negative = growth inhibition | Potency
COc1cccc(NC(=O)COC(=O)/C=C/c2ccco2)c1 | -27% | –
O=C1NCC(Nc2ccccc2)C(=O)N1 (stereo unspecified) | 12.2% | –
CCOc1ccc(-c2cc3nc(C4CCN(C(=O)OC(C)(C)C)CC4)c(C(=O)Nc4ccc(C(=O)OC)cc4)cn3n2)cc1 | 21.5% | –
O=C1c2ccccc2C(O)N1Cc1ccccc1 (stereo unspecified) | 11.4% | –
Cc1ccc(NC2CCCN(C(=O)CCC3(C)CC3)C2)cc1C (stereo unspecified) | -29.4% | –
CC1(C)CC(N2CCN(C(c3ccccc3)c3ccccc3)CC2)=CC(=[N+]2CCCCC2)C1 | – | 0.164 µM (active)
CN(Cc1cccnc1)C(=O)c1cc(COc2ccc3ncccc3c2)on1 | – | 8.2 µM (active)
O=C(Cc1cccs1)NCc1cccc(C(F)(F)F)c1 | -13.7% | –
CN(Cc1ccco1)c1cc(-c2ccccc2C(F)(F)F)ncn1 | -21.6% | –
O=c1[nH]n2c(-c3ccccc3)nc(O)c2c2ccccc12 | -0.971% | –
CC(=O)c1cnc(SCCN2C(=O)c3ccccc3C2=O)nc1C | -15.3% | –
CSC1=NC2(C)CCCCC2C12C=CC(=O)C=C2 (stereo unspecified) | 13.8% | –
CCN(CC)S(=O)(=O)c1ccc(-c2cn3ccc(C)cc3n2)cc1 | – | inactive
COc1ccc(C2(c3ccc(OC)cc3)NC(=O)N(CC(=O)Nc3cc(C)on3)C2=O)cc1 | – | 16.4 µM (active)
CC(Nc1ccccc1)c1cccnc1 (stereo unspecified) | 4.56% | –
O=c1c2ccccc2nc2n1C1(CCCCC1)Cc1ccccc1-2 | – | 16.4 µM (active)
COc1ccc(-c2c(C#N)cnc(C)c2C)c(O)c1OC | -27.4% | –
CC(=O)N1CCN(CC(=O)Nc2ccc(SC(F)F)cc2)CC1 | 2.7% | –
O=C(CSc1ccc(-c2ccco2)nn1)NCc1ccc2c(c1)OCO2 | -1.47% | –
CN1CCc2nc(SC(C(=O)O)c3ccccc3)c(C#N)c(-c3cccs3)c2C1 (stereo unspecified) | -9.2% | –
O=C(NCCCCO)C(F)(F)C(F)(F)C(F)(F)C(=O)NCCCCO | 4.75% | –
COc1ccc(CN2C(=O)CN=C2Nc2ccc(C)cc2C)cc1 | 5.62% | –
CC(=O)NC1=NN(C(C)=O)C(C)(c2ccc(Cl)s2)S1 (stereo unspecified) | – | 5.17 µM (active)
OCC(O)C1OCOC(C(O)CO)C1O (stereo unspecified) | 1.31% | –
O=[N+]([O-])c1ccc(S(=O)(=O)Nc2cccc(-c3ccc(N4CCCC4)nn3)c2)cc1 | -15.2% | –
